Screening results deposited in PubChem BioAssay by National Center for Advancing Translational Sciences (NCATS).
A selection: hits, their analogues and other compounds. The true share with any hit is near 21%.
HCV inh – blocks hepatitis C virus. Huh7.5.1 HCVcc-Cre infection, luciferase reporter, 44 h. Potency, µM (titrated, usually from 41.8 µM), for the others: at the highest dose activity change, negative = inhibition, actives largely listed as inhibitors. hit rate 3.4% among 340,000. AID 651820; note: potency is the fitted concentration of half-maximal effect; % is set by controls: 0 for no effect and ±100 for the full control effect
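1,000 cells/well; 4 h culture; + compound; + HCVcc-Cre (~0.5 moi); 44 h; luciferase substrate, RT 15 min; read 15 sec.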
Shiga toxin inh – Shiga toxin inhibition; hit rate 9.2% among 290,000; Vero cells, Shiga toxin protein synthesis inhibition reporter; AID 2315; inhibition, % at 38.7 µM; in the data active = inhibition mostly above about 28%, no sharp cut-off; inactive = mostly below about 43%; note: 0% is about no effect
Pf growth 96h – P. falciparum growth inhibition at 96 hours | Potency, µM (highest dose often 28.7 µM), inactives show at the top dose activity change, negative = inhibition, usual class: inhibitors | hit rate 6.9% among 320,000 | P. falciparum luciferase reporter growth, 96 h; note: potency is the fitted concentration of half-maximal effect; % is set by controls: 0 for no effect and ±100 for the full control effect
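P. falciparum expressing integrated firefly luciferase, in erythrocytes at 2% hematocrit, 0.05% parasitemia, incubated with compounds 96 h at 37 C, 5% CO2. Growth inhibition read as loss of luminescence; two-generation exposure targets delayed-death apicoplast inhibitors.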
Pf growth 48h – inhibits P. falciparum growth in the first generation, 48 h. P. falciparum luciferase growth in erythrocytes, 48 h. Potency, µM (doses to about 28.7 µM), inactives show top-dose activity change, negative = inhibition, most hits filed as inhibitors. hit rate 5.9% among 310,000. AID 504832; note: potency is the fitted concentration of half-maximal effect; % is set by controls: 0 for no effect and ±100 for the full control effect
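Luminescence readout; reporter = integrated firefly luciferase in P. falciparum. RBC culture at 2% hematocrit, 0.1% parasitemia final, 37 C/5% CO2; decreased signal taken as growth inhibition.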
Cycloheximide cs – affects cycloheximide protein synthesis inhibition readout, counter-screen | cell reporter, cycloheximide protein synthesis inhibition counterscreen | max response, % | hit rate 12% among 300,000; in the data active = max response mostly above about 13%, no sharp cut-off; inactive = mostly below about 14%; note: read at 38.3 µM for the half of the compounds with a filed dose; 0% is about no effect
HCMV inh – blocks human cytomegalovirus replication | activity change, negative = inhibition, % at 57.5 µM | hit rate 4.5% among 410,000 | HFF cells, HCMV-luciferase reporter, 72 h; stronger effect = lower value; in the data active = activity change below about -60%; inconclusive = no clear call, values can overlap the other calls; inactive = above about -39%; note: % is set by controls: 0 for no effect and ±100 for the full control effect
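Cell-based, HFFs, 1000 cells/well, 16 h 37C; cpds in DMSO + HCMV-luc, MOI 1 PFU/cell; 72 h 37C; OneGlo luminescence after 5 min RT; norm. to buffer vs Salinomycin 10uM.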
An asterisk follows results filed as active; i = inactive; u = inconclusive; x = not tested or not shown; [ ] = dose if it differs, or a comment. Unless noted, calls come from the whole dose curve; as a rule, active = well fitted inhibition curve with a large enough effect; inconclusive = small, poorly fitted or top-dose-only effect, or another doubt; inactive = no such curve, though single readings can be large or run the other way.

SMILES | HCV inh | Shiga toxin inh | Pf growth 96h | Pf growth 48h | Cycloheximide cs | HCMV inh
CCOc1ncccc1C(=O)NNC(=O)c1cccc(S(=O)(=O)N2CCOCC2)c1 | 12% | x | x | x | x | -11
CN(Cc1ccccc1Cl)C(=O)c1cc2ccccc2o1 | 10% | 39* | 22% | 21% | 31* | 23
CN(C)CCCN(C(=O)c1ccc2ccccc2c1)c1nc2cc3c(cc2s1)OCO3 | u | -17 | 10µM* | u | -3 | -62*
COc1ccc(Oc2cc(C)c3ccccc3n2)cc1 | u | 69* | u | 19% | 34 | 5
CCOc1ccccc1NC(=O)COc1coc(CN2CCc3ccccc32)cc1=O | 7.9µM* | x | u | 12µM* | x | 5
O=C(Nc1ccc(F)cc1)c1ccc2c(=O)n3c(nc2c1)CCCCC3 | u | 52* | 4.7µM* | 87% | 24* | 33
S=C1SCN(Cc2cccnc2)CN1Cc1ccccc1 | u | -5 | u | u | 17 | -94*
O=C(N/N=C/c1ccc[nH]1)c1ccc(O)cc1 | -5% | 101* | 10µM* | 67% | 28* | -16
O=[N+]([O-])c1cc(-c2nc(-c3ccncc3)no2)ccc1Cl | 4% | -11 | 4% | -8% | -3 | -64*
CN(CC(=O)Nc1ccc(F)c(F)c1)S(=O)(=O)c1cccs1 | -18% | 2 | -3% | 30% | 10 | -19
Cc1ccc(-n2nc(C)c3c(C)c(CCC(=O)O)c(C)nc32)cc1C | 3% | -7 | -13% | 2%[0.00184 µM] | -3 | 32
COc1ccccc1C(=O)NNC(=O)c1ccc(Cl)cc1 | 12% | 21 | 43% | 51% | 17* | -17
COC(=O)[C@@]1(Cc2ccc(F)cc2)[C@H]2c3cc(C(=O)N(C)C)[nH]c3C[C@H]2CN1C(=O)c1ccccc1 | 3% | -8 | 13µM* | 13µM* | -1 | -35
O=C(Oc1cccc([N+](=O)[O-])c1)C1CCN(C(=O)c2ccc(F)cc2)CC1 | x | -17 | -26% | 10% | -1 | -4
COc1ccc(OC)c(C2=C/C(=C/c3ccccn3)C(=O)O2)c1 | 7% | -9 | 5.2µM* | u | -1 | 32
C[C@@]12C(=O)N(Cc3ccccc3)CC(=O)N1[C@H]1c3cc(Cl)ccc3OC[C@@H]1[C@@H]2c1ccccc1 | u | x | u | 9.3µM* | x | -5
CCOc1ccc(NC(=O)CC2Nc3cccc4cccc(c34)NC2=O)cc1 (centres undefined) | x | x | x | x | x | 14
O=C(/C=C/c1ccccc1)NCC(=O)N/N=C/c1ccccc1[N+](=O)[O-] | -24% | -4 | -14% | -3% | -5 | 3
CCOC(=O)c1sc2nc(C)nc(SCC(=O)N(CC)C3CCS(=O)(=O)C3)c2c1C (centres undefined) | -9% | -15 | u | u | 13 | -73*
O=C(CCCN1C(=O)/C(=C/c2ccc(F)cc2)SC1=S)NC1CCS(=O)(=O)C1 (centres undefined) | -7% | -4 | 10µM* | 9.3µM* | 13 | -72*
Cc1ccccc1C[C@H](C(=O)O)N1C(=O)c2ccc(C(=O)O)cc2C1=O | x | -10 | 1% | 8% | -8 | x
CC(=O)Nc1ccc(NC(=O)c2c(C)nn(-c3ccccc3)c2Cl)cc1C | -11% | 28 | 14% | 7% | -2 | -3
COCCN(C(=O)CCC(=O)Nc1cc(C)on1)C(C(=O)NC1CCCC1)c1ccccc1C (centres undefined) | -9% | -2 | 1% | u | -2 | -14
COc1ccc(C)cc1NC(=O)NC1CCCc2ccccc21 (centres undefined) | u | -3 | 16% | 12µM* | -4 | -14
CCOC(=O)[C@]12Cc3cc(C)ccc3[C@H]1N(CCC(=O)OC)C(=O)c1cc(OC)ccc12 | x | x | x | x | x | -109*
SMILES | HCV inh | Shiga toxin inh | Pf growth 96h | Pf growth 48h | Cycloheximide cs | HCMV inh
Cc1cc(C)c2c(CC(=O)Nc3ccc(S(=O)(=O)Nc4nc(C)cc(C)n4)cc3)coc2c1 | x | x | x | x | x | -11
Cc1cc(OCC(=O)Nc2ccc(N3CCN(C(=O)c4ccco4)CC3)cc2)cc(C)c1Cl | u | -11 | u | 9.3µM* | -2 | -36
Cc1c(C(=O)Nc2ccccc2F)cnn1-c1ccccc1 | 5% | 80* | 197% | 108% | 57* | 38
Cc1cc(C)nc(/N=C(\N)Nc2ccc(S(N)(=O)=O)cc2)n1 | -15% | 1 | 59% | u | -1 | -26
CCN(CC(=O)Nc1c(F)cccc1F)C(=O)CCc1ccc(OC)cc1 | 21% | -7 | -4% | 0% | -2 | 5
C=CCOc1ccc(/C=N/N2C(=O)C(CC(=O)Nc3ccc(F)cc3F)SC2=NC)cc1 (centres undefined) | 9% | 30* | u | u | 21* | -14
CC1CC(=O)NN1C(=O)c1ccccc1 (centres undefined) | 2% | -10 | 2% | 11% | -3 | -11
O=C(O)c1cccc(NC(=S)N/N=C/c2cccnc2)c1 | 16% | 54 | u | i | 17* | 4
O=C(c1ccccc1Br)N(Cc1ccco1)C1CCS(=O)(=O)C1 (centres undefined) | x | x | x | x | x | 35
CCOC(=O)N1CCN(C(=O)CSc2ccc3nnc(CCNC(=O)c4ccccc4)n3n2)CC1 | 2% | 16 | -4% | 0% | -9 | 16
Cc1ccc(S(=O)(=O)N2CCOC23CCN(C(=O)c2ccccc2Br)CC3)cc1 | -3% | -2 | -8% | -26% | -1 | u
COc1cc(/C=C/c2nc3ccccc3c(=O)[nH]2)ccc1OC(F)F | -14% | 47 | 101% | x | 29* | -13
Cc1cc(C)c(CN2CCC(n3nccc3NC(=O)CCOc3ccccc3)CC2)cc1C | u | 2 | 13µM* | u | -1 | u
COc1ccccc1NS(=O)(=O)c1ccc2[nH]c(=S)oc2c1 | 14% | x | x | x | x | -28
O=C(c1c(F)cccc1F)N1CCCC(c2nc(-c3ccc(Cl)cc3)no2)C1 (centres undefined) | 11µM* | -8 | u | 14% | 1 | -16
CCOc1cc(CNc2ccc(S(N)(=O)=O)cc2)ccc1OCC(=O)NC(C)(C)C | u | -8 | u | 21% | 6 | -35
C=Cc1cccc(NC(=O)c2ccc(NC(=O)c3ccco3)cc2)c1 | 11µM* | 35* | 1.5µM* | -5% | 19* | u
Cc1ccc(Oc2ccc(-c3nnc(-c4ccccc4)o3)cc2[N+](=O)[O-])cc1C | 7% | -2 | 21% | 15% | -1 | x
Cc1ccc2nc(-c3ccc(F)cc3)c(Cc3ccsc3)n2c1 | x | x | x | x | x | 42
O=C(NCc1cccnc1)C1CCCN(S(=O)(=O)c2ccc(Cl)cc2)C1 (centres undefined) | -10% | 11 | -31% | -2% | 36* | 7
CCOC(=O)C1CCC(CNCc2ccccc2C)CC1 (centres undefined) | 8% | -7 | 0% | 0% | 1 | -12
CCOc1ccc(-n2cc(C(=O)NCc3ccco3)c3cc(OC)c(OC)cc3c2=O)cc1 | u | -8 | 24% | 5% | -2 | 63
CCCCNC(=O)c1cc2c(=O)n3cccc(C)c3nc2n(Cc2ccncc2)c1=N | 8% | 11 | -25% | 5.2µM* | -2 | -2
O=C(NCc1ccc(F)cc1)c1cnc(N2CCOCC2)c2ccccc12 | x | x | x | x | x | -2
O=C(N/N=C/c1cc([N+](=O)[O-])ccc1O)C1CC1 | 3% | -13 | 8% | u | 0 | -3
